The assay has as its system PRMT1 (protein arginine N-methyltransferase 1). Kind of assay: PRMT1 binders on small-molecule microarrays, primary screen, biochemical, small-molecule microarray, 635 nm fluorescence (AID 1088). The note with it: small-molecule microarray binding, higher = more signal.
`CC1CC/C=C\[C@H]2OC34C=CCN(C(C)(C)C)C(=O)[C@H]3N(CCCCCO)C(=O)[C@@H]4C2C(=O)O1` (stereo not given in full) had a composite z-score of -0.187.

In the case of `COc1cc(NN2C(C(O)c3cc(OC)c(OC)c(OC)c3)C=CC3C(=O)N(C)C(=O)C32)cc(OC)c1OC` (stereo not given), the composite z-score amounted to 0.986. Take `[N-]=[N+]=NCc1ccccc1[C@H]1OC(c2ccc(OCCCO)cc2)=N[C@@]1(Cc1ccccc1N=[N+]=[N-])C(=O)NCC(O)CO` (stereo not given in full): the composite z-score is 1.54. For `C=C(COC)/C(=C/C[C@H](OC(=O)c1ccncc1)c1ccccc1OCCO)c1cc(C(=O)OC)ccc1OC`, the composite z-score was found to be 1.44. Regarding `CC(C)=C1C(=O)C(c2ccccc2)=C2CN3C(=O)N(CCc4ccccc4)C(=O)[C@]3(Cc3ccc(C(F)(F)F)cc3)[C@H]21`, the composite z-score was -0.555. `NCCCCCCNC(=O)[C@@H]1C[C@@H]2C(=O)N[C@@H](CCCCN)C(=O)N2[C@@H]1c1ccc(O)cc1` had a composite z-score of 1.44.

As to `CC(C)[Si](C#CCCCC#N)(O[C@H](c1ccccc1)c1cn(Cc2ccccc2)nn1)C(C)C`, the composite z-score was found to be 1.36.

Compound `CC(C)c1ccc(NN2C(C(O)c3ccc(C#N)cc3)C=CC3C(=O)N(c4ccccc4)C(=O)C32)cc1` (stereo not given) displayed a composite z-score of 1.54. As to `COC(=O)[C@]1(CCS(=O)(=O)c2ccccc2)N=C(c2ccc(OCCCO)cc2)O[C@@H]1c1ccccc1N=[N+]=[N-]`, the composite z-score worked out at 1.54. Turning to `C=C[C@H](C)[C@H](OC(=O)Nc1ccc(SC)cc1)c1ccc(OCCO)cc1`, the composite z-score is 1.31. The value for `Cc1ccc(S[C@]2(C(=O)NCC(F)(F)F)CC(=O)N(Cc3cc(C(F)(F)F)cc(C(F)(F)F)c3)[C@@H]2c2ccc(CO)cc2)cc1` was 1.31; that for `O=C1OCCC=C[C@H]2OC34C=CCN(c5ccc6ccccc6c5)C(=O)[C@H]3N(CCCO)C(=O)[C@@H]4C12` (stereo not given in full) was -1.63. The result for `O=C1O[C@H](c2ccccc2)[C@H](c2ccccc2)N2[C@H]1[C@@H](C(=O)O)[C@]1(C(=O)Nc3ccc(C#CCCO)cc31)[C@H]2c1ccccc1OCCO` reads 1.09; that for `COC(=O)[C@@]1(Cc2ccc(F)cc2)[C@H]2c3cc(C(=O)N4CCCC4)n(CCc4c[nH]c5ccccc45)c3C[C@H]2CN1C(=O)c1ccccc1`, 1.38; that for `[N-]=[N+]=Nc1ccccc1C[C@]1(C(=O)N2CCOCC2)COC(c2ccc(OCCCO)cc2)=N1`, 1.56. `C=CCN1C(=O)[C@]2(CCC(=O)OC(C)(C)C)N=C(c3ccc(OCCCO)cc3)O[C@@H]2c2ccccc21`: the composite z-score stood at 1.08. The result for `O=C1OCCC=C[C@H]2OC34C=CCN(Cn5nnc6ccccc65)C(=O)[C@H]3N(CCCO)C(=O)[C@@H]4C12` (stereo not given in full) reads -1.72; that for `COCCOC(=O)N1C(=O)[C@@]2(c3ccccc31)[C@H](c1ccc(O)cc1)N1[C@H](c3ccccc3)[C@H](c3ccccc3)OC(=O)[C@H]1[C@@H]2C(=O)N1CCN(c2ncccn2)CC1`, 1.55; that for `Cc1ccc(S[C@]2(C(=O)NCC(F)(F)F)CC(=O)N(Cc3cc(C(F)(F)F)cc(C(F)(F)F)c3)[C@@H]2c2ccc(CO)cc2I)cc1`, -0.0631.

`C#CCN([C@@H](Cc1ccccc1)C(=O)OC)[C@@H](/C=C/C1CC1)[C@H](O)Cc1ccccc1` returned a composite z-score of -0.59. The value for `CC(C)C(CO)N1C(=O)[C@@H]2[C@H]3C(=O)OCC=C[C@H]3OC23C=CCN(c2ccc(Cl)cc2)C(=O)[C@@H]13` (stereo not given in full) was 0.193; that for `COC(=O)[C@@]1(Cc2ccc(F)cc2)[C@H]2c3cc(C(=O)N4CCCC4)n(Cc4ccc(C)c(F)c4F)c3C[C@H]2CN1C(=O)c1ccccc1` was -1.69. The value for `COc1ccccc1CN1C(=O)c2ccccc2[C@](Cc2ccccc2I)(C(=O)O)[C@@H]1c1ccc(CO)cc1` was 1.51; that for `COc1ccc([C@H]2OC[C@@H]3C[C@H](Cc4ccccc4)C(=O)N32)cc1` was -0.476; that for `COCCOC(=O)N1C(=O)[C@@]2(c3cc(C#CC4(O)CCCCCC4)ccc31)[C@H](c1ccc(O)cc1)N1[C@H](c3ccccc3)[C@H](c3ccccc3)OC(=O)[C@H]1[C@@H]2C(=O)N1CCN(c2ncccn2)CC1` was 1.55. `CCCC1(C(=O)OC)C=C2C(=C(C)C(=O)C2C)CN1` (stereo not given) came in with a composite z-score of -1.06. The result for `COc1cc(NN2C(C(O)c3ccco3)C=CC3C(=O)N(C)C(=O)C32)cc(OC)c1OC` (stereo not given) reads 0.865; that for `CCCNC(=O)[C@@H]1c2ccccc2C(=O)N(Cc2ccc(OC(F)(F)F)cc2)[C@H]1c1ccc(CO)cc1`, 0.428; that for `C=CC[C@@H](OC(=O)Nc1ccc(OC)cc1)c1ccc(O)c(F)c1`, 0.349. The result for `CCCC[C@@H](O)C1=C(COC)C[C@H]2C(=O)N(Cc3ccccc3)C(=O)[C@H]2[C@H]1CO` reads 0.831; that for `CC(C)NC(=O)[C@@]1(c2ccc([N+](=O)[O-])cc2)CC(=O)N(C2CCCCC2)[C@@H]1c1ccc(CO)cc1`, 1.54. `CC1CC/C=C\[C@H]2OC34C=CCN(c5ccc(Cl)cc5)C(=O)[C@H]3N(C(C)CO)C(=O)[C@]4(C)C2C(=O)O1` (stereo not given in full) yielded a composite z-score of -0.678. Turning to `COc1cc2c(cc1O)C(C1CC1)N(Cc1cccc(OC(F)(F)F)c1)CC2` (stereo not given), the composite z-score was 0.694. The value for `CC(c1ccccc1)C(O)C1C=CC2C(=O)N(C)C(=O)C2N1Nc1ccccc1` (stereo not given) was 1.33; that for `CCOC(=O)C1=CC[C@@H](c2ccccc2F)N(S(=O)(=O)c2ccc(C)cc2)[C@H]1c1ccccc1` was 1.12.

Source of the values: PubChem BioAssay.
